Source: PubChem BioAssay (several laboratories)
Sampled rows, rich in hits. Any-hit rate of the full collection: about 1.8%.
Beta cell apopt: beta cell apoptosis inhibition; INS-1E cytokine-induced death, ATP luminescence, 48 h; percent of positive-control rescue, neutral wells zero; protection from apoptosis, % (test concentration not listed); 300,000 compounds, 0.8% hits; AID 435005;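 active means Every replicate reaches about 75%, or at least half do and their mean reaches it too, limit read from the data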;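 further: higher means more ATP so stronger rescue from cytokine killing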
Jurkat NFkB inh: lowers PMA/ionomycin-induced NF-kB signal in Jurkat cells; AID 435003; 330,000 compounds, 0.53% hits; inhibition, % at 4 µM; PMA/ionomycin-induced NF-kB luciferase reporter, luminescence; in the data active means inhibition above about 50%
697 NFkB inh: inhibitors of the PMA/ionomycin-induced NF-kB reporter in 697 B cells; 697 B-cell NF-kB luciferase reporter, 16 h; inhibition, % at 4 µM; 330,000 compounds, 0.33% hits; AID 435022; in the data active means inhibition above about 35%
Gli-Sufu block: blocks Gli-Sufu signaling in a luciferase reporter; 340,000 compounds, 0.74% hits; inhibition, % at 5 µM; Sufu-KO-LIGHT fibroblasts, Gli luciferase reporter luminescence; AID 588413;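 active means inhibition above about 55%, limit read from the data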
Large screens that a line does not name were inactive.

CCOC(=O)c1ccc(Nc2nc(=O)c3cccnc3s2)cc1	none
CCn1c(Cl)c(C=O)s/c1=N\S(=O)(=O)c1ccccc1	Beta cell apopt 117
COc1ccc2nc(NN=C(C)c3ccccn3)cc(C)c2c1	Gli-Sufu block 79 (no result: Beta cell apopt, Jurkat NFkB inh, 697 NFkB inh)
O=c1c2c3c(sc2n(CCN2CCCCC2)c(=O)n1Cc1ccco1)CCCCC3	Beta cell apopt 93
O=C(CCC(=O)Nc1ccc(Cl)cc1Cl)N/N=C/c1ccc([N+](=O)[O-])o1	Beta cell apopt 107
N#C/C(N=Nc1ccccc1O)=N\Nc1ccccc1O	Beta cell apopt 115
COCCn1c(=NC(=O)CSC(C)=O)sc2cc(F)ccc21	none
O=c1cc(CSc2ccc(Cl)cc2)nc(-c2ccccn2)[nH]1	Beta cell apopt 80
O=S(=O)(c1ccc(Cl)cc1)N1CCN(Cc2ccc(O)c3ncccc23)CC1	Beta cell apopt 86
C/C(=N\N1C(=O)c2ccccc2NC1c1ccco1)c1ccccc1O (configuration not stated)	Beta cell apopt 99
Cc1cc(C)c2nc(NNC(=O)c3ccc(S(=O)(=O)N4CC(C)CC(C)C4)cc3)sc2c1 (configuration not stated)	Beta cell apopt 106
COc1ccc(C(=O)c2ccc(OC)cc2OC)cc1	none
CCN(CC)c1ccc(N=Cc2ccc([N+](=O)[O-])o2)cc1	Beta cell apopt 75
Cc1cc(=O)oc2cc(OC(C(=O)O)c3ccccc3)ccc12 (configuration not stated)	none
CS(=O)(=O)N1CCC(C(=O)Nc2cccc(C(F)(F)F)c2)CC1	none
COc1ccc(OC)c(C(=O)c2coc3ccc(OC(C)=O)cc23)c1	none
CC(C)(C)C(=O)Oc1cccc(Nc2ncnc3ccccc23)c1	none
Cc1ccccc1Nc1c(-c2ccccn2)nc2c(C)cccn12	Beta cell apopt 96
CC(=NNC(=S)N1CCC1)c1ccccn1	Gli-Sufu block 89 (no result: Beta cell apopt, Jurkat NFkB inh, 697 NFkB inh)
COc1ccc(-c2noc(N3CCC(C(=O)Nc4ccc(F)cc4)CC3)n2)cc1	none
CCN1C(=O)[C@H]2[C@@H](c3ccc(C)cc3)N3C(=O)N(c4ccc(C(F)(F)F)cc4)C(=O)[C@@]3(CC(C)C)[C@H]2C1=O	none
COC(=O)c1sc2ccccc2c1NC(=O)c1ccc(S(=O)(=O)N2CC(C)CC(C)C2)cc1 (configuration not stated)	none
O=C(OCn1ncc(Cl)c(Cl)c1=O)c1ccccc1Cl	Beta cell apopt 101 (no result: Jurkat NFkB inh, 697 NFkB inh)
CCCNC1=C(N(C(C)=O)c2cccc(F)c2)C(=O)c2ccccc2C1=O	Beta cell apopt 126, Gli-Sufu block 85 (no result: Jurkat NFkB inh, 697 NFkB inh)
O=C(c1cccc(N2C(=O)C3CC=CCC3C2=O)c1)N1CCCCCC1 (configuration not stated)	none (no result: Beta cell apopt)
Cc1c(-c2cccc(Cl)c2)nc2ccccc2c1C(=O)OC/C(O)=C(\C#N)c1nc2ccccc2[nH]1	Beta cell apopt 97
CCOC(=O)Cn1c2c(c(=N)c3c1CCC3)CCC2	none
FC(F)(F)c1cccc(-c2nc3nc(Cl)c(Cl)nc3[nH]2)c1	Beta cell apopt 99
COc1cccc(-c2cc(C(=O)Nc3cnn(Cc4ccc(F)cc4)c3)no2)c1	none
CCOc1cccc2cc(-c3csc(NC(=O)CCC(=O)N4CCC(C)CC4)n3)c(=O)oc12	none
CCCNC(=O)c1nc(C)n(-c2ccc([N+](=O)[O-])cc2)n1	none
CCN1CCN(c2ccc(S(=O)(=O)N3CCCCC3)cc2NC(=O)c2ccc([N+](=O)[O-])s2)CC1	Beta cell apopt 113
Cc1ccc(S(=O)(=O)Nc2ccccc2N(C)S(=O)(=O)c2ccc(C)cc2)cc1	Beta cell apopt 110
CC(=O)Nc1cc(C(=O)c2ccccc2)ccc1N1CCOCC1	none
Cc1ccc(OCC(=O)NCCCNC(=O)c2ccccn2)cc1	none
CC1=C(CC(=O)c2ccccc2)C(=O)c2ccccc2C1=O	Beta cell apopt 98
COc1ccc(CCNC(=O)c2cc(-c3cccs3)on2)cc1OC	none
CCOc1ccc(C2C(C(=O)c3ccco3)=C(O)C(=O)N2Cc2cccnc2)cc1OC (configuration not stated)	none
COc1ccc(NC(=O)COC(=O)c2cccc(S(=O)(=O)N(C)C)c2)cc1	none (no result: Beta cell apopt, Jurkat NFkB inh, 697 NFkB inh)
O=C(OCn1ncc(Cl)c(Cl)c1=O)c1ccc(F)cc1	Beta cell apopt 102 (no result: Gli-Sufu block)
CCCCSc1ccc(NC(=O)c2cccnc2)cc1	Beta cell apopt 100
CCOC(=O)[C@H]1[C@H]2COc3cc(OC)ccc3[C@@H]2N2C(=O)c3ccc(F)cc3NC(=O)[C@@]12C	none
CC(=NNC(=S)Nc1cccc(Cl)c1)c1ccccn1	Gli-Sufu block 57 (no result: Beta cell apopt, Jurkat NFkB inh, 697 NFkB inh)
Cn1cccc1C(=O)OCc1ccc(F)cc1	none (no result: Beta cell apopt)
Cc1cc(C2=NNC(=NC3CC3)SC2)c(C)n1Cc1ccco1	Gli-Sufu block 84 (no result: Jurkat NFkB inh, 697 NFkB inh)
CC(C)C(=O)Nc1ccc(C(=O)N/N=C/c2cc(Br)cc(Br)c2O)cc1	Beta cell apopt 79
Cc1ccc(NS(=O)(=O)c2cc([N+](=O)[O-])ccc2N/N=C/c2sc(N3CCOCC3)nc2-c2ccccc2)c(C)c1	Beta cell apopt 75
O=C(Nc1nc(NC(=O)c2ccco2)n(-c2ccccc2)n1)c1ccccc1	Beta cell apopt 89
Cc1ccc(NC(=O)CN(C)C(C)C(=O)N2CC(C)CC(C)C2)cc1 (configuration not stated)	none
C/C(=N\N1C(=O)c2ccccc2NC1c1ccccc1)c1ccccc1O (configuration not stated)	Beta cell apopt 87
C=C(C)c1cccc(C(C)(C)NC(=O)Nc2nnc(C(C)C)s2)c1	none
CCN(CC)CCC(=O)Nc1cccc2c1C(=O)c1ccccc1C2=O	Beta cell apopt 98
O=C(NC(Nc1ncc(S(=O)(=O)c2ccc([N+](=O)[O-])cc2)s1)(C(F)(F)F)C(F)(F)F)c1ccc(Cl)cc1	Beta cell apopt 113
CCC(C)c1ccc(NC(=O)c2cccnc2)cc1 (configuration not stated)	none
COCCOC(=O)c1[nH]c2c(c1C)C(=O)CC(c1ccccc1)C2 (configuration not stated)	none
Cc1ccc2nc(NNC(=O)c3ccc(S(=O)(=O)N4CCc5ccccc5C4)cc3)sc2c1	Beta cell apopt 98
CCOC(=O)c1c(N2C(=O)Nc3ccccc3N2O)n[nH]c1-c1cccc(OC)c1	none
CC(C)CCNC(=O)c1ccc(C2SCC(=O)N2Cc2ccco2)cc1 (configuration not stated)	none
N#Cc1ccc(-c2csc(NNC(=O)c3ccccc3)n2)cc1	Beta cell apopt 79
Cc1ccc(CSc2nnc(SCC(=O)N/N=C/C=C/c3ccco3)s2)cc1	none
O=c1c(Cl)c(Cl)cnn1Cc1ccc(F)cc1	Beta cell apopt 112
O=C(NNc1cccc([N+](=O)[O-])c1)/C(=C\c1cccnc1)NC(=O)c1ccccc1	none
Cc1ccc(/C=N/Nc2ccnc3cc(Cl)ccc23)c(C)c1	Beta cell apopt 101, Gli-Sufu block 60
c1ccc(Cc2ccc(OCCN3CCOCC3)cc2)cc1	none
c1ccc2c(NCCCN3CCOCC3)c3ccccc3nc2c1	Beta cell apopt 104 (no result: Gli-Sufu block)
CCOc1ccc(CNc2ccc(N3CCCC3)cc2)cc1	Beta cell apopt 109
Cc1cc(-c2cccnc2)c(C#N)c(SCC#N)n1	none
COc1ccc(CC(=O)NCC(=O)N/N=C/c2ccc(C)o2)cc1	none
